From article PMC5540273 (PLoS ONE, 2017)

What was measured:
[1] = system: T1, DRAK2
T1 construct: gene STK17B

[2] = system: T2, DRAK1
T2 construct: gene STK17A
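Note: kd values determined as follow-up on hits from a single-replicate KINOMEscan panel screen.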

Structure (SMILES) | Kd [1] [nM] | Kd [2] [nM]
CSc1ccc(-c2cc3ncnc(SCC(=O)O)c3s2)cc1 | 3.8 | –
O=C(O)COc1ncnc2cc(-c3ccc4[nH]ncc4c3)sc12 | 30 | 250
